Measurements reported in PubChem BioAssay (NCATS).
Records with an inconclusive call do not appear. The source made the active and inactive calls. Unless noted, calls follow the shape of the dose curve; as a rule, active = well fitted curve in the direction sought with a large enough effect; inconclusive = small, poorly fitted or top-dose-only effect, or another doubt; inactive = no such curve, though single readings can be large; an effect the other way counts as inactive or inconclusive.

Assays:
[1] = qHTS for Inhibitors of the Functional Ribonucleoprotein Complex (vRNP) of Lassa (LASV) Arenavirus: LASV Primary Screen - GLuc reporter signal (AID 1347082; calls by dose curve; tested in HEK293 reporter line; also: % is scaled to controls: 0 for no effect and ±100 for the full control effect; nearly all actives have a fitted effect of over 60% in size)
[2] = qHTS assay for small molecule activators of the p53 signaling pathway (AID 651743; active = well fitted activation curve with a large enough effect in the signal ratio, not every such curve was filed as active; the % refers to the signal ratio; also: % of control where 0% means no effect); settings: HCT-116 p53RE-bla, beta-lactamase FRET ratio, 16 h; activation: hits give high values
Procedure, shortened: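 Screen for p53 pathway agonists uses stably transfected p53RE-bla HCT-116 cells, 4,000 per well, treated 16 h at 37 C with compounds in DMSO.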

[3] = qHTS assay for environmental chemicals that activate the Aryl hydrocarbon Receptor (AhR) signaling pathway (AID 651777); settings: 1A2-DRE human hepatoma cells, luciferase, 24 h; activation: hits give high values; also: % of control where 0% means no effect; nearly all actives have a fitted effect of over 15% in size
Procedure, shortened: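 Luminescence read-out: One-Glo added for 30 min at RT after 24 hr compound treatment (37 C, 5% CO2) of human hepatoma cells expressing a DRE/CYP1A2 promoter–luciferase reporter; increased signal indicates AhR activation.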

[4] = target: Peroxisome proliferator-activated receptor alpha (Homo sapiens) (UniProt Q07869); experiment: qHTS assay for small molecule agonists of the peroxisome proliferator-activated receptor alpha (PPARalpha) signaling pathway (AID 651778); settings: PathHunter PPARalpha complementation, chemiluminescence, 6 h; hits give high values; also: % of control where 0% means no effect
Procedure, shortened: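 Chemiluminescence from complemented enzyme reported PPARalpha activation in cells after 6 hr of compound treatment at 37 C. The detection reagent was incubated for 60 min at room temperature, and compounds were scored as agonists.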

[5] = qHTS assay for small molecule agonists of the antioxidant response element (ARE) signaling pathway measured by Nrf2-dependant transcriptional activity (AID 720636; active = well fitted curve in the direction sought with a large enough effect in the repeat runs; an effect the other way counts as inactive or inconclusive;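 also: HepG2 cells with an ARE-driven luciferase reporter; % of control where 0% means no effect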)
Procedure, shortened: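 HepG2 ARE-luc reporter line, 1% dialyzed FBS; 6 hr attachment at 37 C, compound pinned in, 16 hr at 37 C/5% CO2; ONE-Glo, 30 min RT, luminescence read.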

[6] = qHTS assay for small molecule agonists of the antioxidant response element (ARE) signaling pathway measured by Nrf2-dependant transcriptional activity - cell viability counter screen (AID 720653; active = well fitted curve in the direction sought with a large enough effect in the repeat runs; an effect the other way counts as inactive or inconclusive; also: % is scaled to controls: 0 for no effect and ±100 for the full control effect); settings: ARE-bla HepG2 viability, CellTiter-Glo ATP luminescence, 16 h; max response: hits give low values
Procedure, shortened: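 Cytotoxicity counter screen: intracellular ATP quantified by CellTiter-Glo luminescence in the same ARE-bla HepG2 plates, after 16 h compound exposure and a 2 h beta-lactamase substrate step.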

[7] = qHTS Assay for Identifying Gametocytocidal Compounds (AID 743244);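 also: % is scaled to controls: 0 for no effect and ±100 for the full control effect; actives lower the fluorescent signal which means gametocytes are killed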; settings: P. falciparum 3D7 stage III-V gametocytes, alamarBlue, 72 h; max response: hits give low values
Procedure, shortened: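 Fluorescence at Ex 525/Em 598 nm, recorded 24 h after alamarBlue addition, reports residual metabolic activity of 3D7 gametocytes (stages III–V) following 72 h compound exposure at 37 °C, 5% CO2.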

[8] = qHTS assay for cell viability of HEK293 cells (AID 743288); settings: ATP luminescence (CellTiter-Glo), 18 h; max response: hits give low values; also: % is scaled to controls: 0 for no effect and ±100 for the full control effect; nearly all actives have a fitted effect of over 50% in size
Procedure, shortened: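 Environmental chemicals tested in qHTS format against parental HEK293 cells; 18 h treatment, 37 C; read-out ATP luminescence (CellTiter-Glo), 30 min RT development.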

[9] = qHTS assay for cell viability of the p53RE-bla HCT-116 cell line (AID 743292); also: % is scaled to controls: 0 for no effect and ±100 for the full control effect; nearly all actives have a fitted effect of over 55% in size
Procedure, shortened: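 Luminescent ATP quantitation (CellTiter-Glo) served as the viability read-out; reagent was added after 16 h compound exposure at 37 C and read after 30 min at room temperature. Cells: p53RE-bla HCT-116, 4,000 per well.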

[10] = P-glycoprotein substrates identified in KB-8-5-11 adenocarcinoma cell line, qHTS therapeutic library screen (AID 1346987); also: nearly all actives have a fitted effect of over 65% in size; also: potency is read from the fitted curve at half-maximal effect
Procedure, shortened: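 KB-8-5-11: colchicine-selected sub-line of KB-3-1 over-expressing P-gp; assay medium lacked colchicine. 72 h drug exposure at 37 degree C, CellTiter-Glo.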

[11] = Drug repurposing screens with cells derived from glioblastoma tumor samples (AID 1345199); settings: GBM patient neurospheres viability, ATP luminescence, 48 h; Potency: tumour line A; series mostly up to 45.9 µM; also: % is scaled to controls: 0 for no effect and ±100 for the full control effect; nearly all actives have a fitted effect of over 40% in size
Procedure, shortened: (§1)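 Four patient lines of CD133+ GBM neurospheres were screened at several concentrations; hits were retested in those lines plus three slower-growing GBM lines, using 48-hour treatment and ATP-based viability.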

[12] = target: Nuclear receptor subfamily 1 group I member 2 (Rattus norvegicus) (UniProt Q9R1A7); experiment: qHTS assay for small molecule activators of the rat pregnane X receptor (rPXR) signaling pathway (AID 651751; call rule not given here; also: 0% is about no effect); settings: rPXR reporter cells, luciferase (One-Glo), 24 h
[13] = qHTS assay for small molecule activators of the human pregnane X receptor (PXR) signaling pathway (AID 720659; call rule not given here; also: 0% is about no effect)
[14] = P-glycoprotein substrates identified in KB-3-1 adenocarcinoma cell line, qHTS therapeutic library screen (AID 1346986); also: nearly all actives have a fitted effect of over 60% in size;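 also: potency is read from the fitted curve at half-maximal effect; potency is for cytotoxicity meaning loss of cell viability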
Procedure, shortened: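 Counter-screen: cherry-picked hits retested in the KB pair and in HEK-293 pcDNA/MDR-19 cells ± tariquidar. Primary screen used 72 h CellTiter-Glo viability in KB-3-1 and KB-8-5-11.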

[15] = Cytotoxicity counterscreen for inhibitors of SARS-CoV-2 cell entry (AID 1645845; calls by dose curve; also: % is scaled to controls: 0 for no effect and ±100 for the full control effect; nearly all actives have a fitted effect of over 50% in size)
Procedure, shortened: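 48 h compound treatment (after 1 h preincubation), HEK293-ACE2 cells, 37 C/5% CO2; ATP luminescence endpoint; normalized to cell wells and media blanks.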

[16] = Primary qHTS for inhibitors of nuclear receptor binding SET domain protein 2 (NSD2) in an RCH-ACV wild type WT cells (2C) (AID 1645877); also: nearly all actives have a fitted effect of over 70% in size; also: potency is read from the fitted curve at half-maximal effect
[17] = target: Glutathione peroxidase 1 (Homo sapiens) (UniProt P07203); experiment: Primary qHTS Assay for Inhibitors of Recombinant Selenoprotein Glutathione Peroxidase 1 (GPX1) (AID 1845191); also: % is scaled to controls: 0 for no effect and ±100 for the full control effect; nearly all actives have a fitted effect of over 65% in size
Procedure, shortened: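 10 nM GPX1 + cpd, 30 min RT; start w/ 1 mM GSH, 0.5 mM cumene hydroperoxide, 0.5 mM NADPH, 100 nM GR, 0.01% BSA; buffer 50 mM Tris-HCl pH 7.5, 2 mM EDTA, 150 mM NaCl; Fl 340/450, 0 & 15 min.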

[18] = target: Phospholipid hydroperoxide glutathione peroxidase GPX4 (Homo sapiens) (UniProt P36969); experiment: Primary qHTS Assay for Inhibitors of Recombinant Selenoprotein Glutathione Peroxidase 4 (GPX4) (AID 1845192); also: % is scaled to controls: 0 for no effect and ±100 for the full control effect; nearly all actives have a fitted effect of over 65% in size
Procedure, shortened: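 NADPH consumption, followed by fluorescence at 340/450 nm between 0 and 15 min, reports GPX4 activity via coupled glutathione reductase (100 nM). Enzyme 200 nM was pre-exposed to compound 30 min; 0.5 mM cumene hydroperoxide and 1 mM GSH served as substrates.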

[19] = target: Luciferin 4-monooxygenase (Photinus pyralis) (UniProt P08659); experiment: Biochemical firefly luciferase enzyme assay for NPC (AID 624030);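 also: purified P. pyralis luciferase at 10 nM with luciferin and ATP substrate; 0% = DMSO and -100% = full luciferase inhibition by PTC124 control; nearly all actives have a fitted effect of over 70% in size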
Procedure, shortened: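 Direct inhibition of firefly luciferase enzyme (10 nM final, 50 mM Tris Acetate) assessed by luminescence within 5 minutes. Percent activity scaled between DMSO and PTC124 positive control, with concentration-effect curves classified by fit quality and response.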

astro = experiment: Drug repurposing screens with cells derived from glioblastoma tumor samples (AID 1345199); settings: viability, ATP luminescence, 48 h; series mostly up to 45.9 µM; also: % is scaled to controls: 0 for no effect and ±100 for the full control effect; nearly all actives have a fitted effect of over 40% in size
Procedure, shortened: as §1

[20] = Primary qHTS for inhibitors of nuclear receptor binding SET domain protein 2 (NSD2) in an isogenic RCH-ACV NSD2 p.E1099K mutant (9B) (AID 1645876); also: potency is read from the fitted curve at half-maximal effect; nearly all actives have a fitted effect of over 70% in size

Sequence of Glutathione peroxidase 1 (Homo sapiens) (P07203 whole entry, looked up): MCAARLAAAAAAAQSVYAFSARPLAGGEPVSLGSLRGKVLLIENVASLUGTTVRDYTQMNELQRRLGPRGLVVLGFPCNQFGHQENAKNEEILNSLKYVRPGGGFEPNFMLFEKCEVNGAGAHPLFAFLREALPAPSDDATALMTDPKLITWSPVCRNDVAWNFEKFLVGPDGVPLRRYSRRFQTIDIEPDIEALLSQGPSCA
Sequence of Peroxisome proliferator-activated receptor alpha (Homo sapiens) (Q07869 whole entry, looked up): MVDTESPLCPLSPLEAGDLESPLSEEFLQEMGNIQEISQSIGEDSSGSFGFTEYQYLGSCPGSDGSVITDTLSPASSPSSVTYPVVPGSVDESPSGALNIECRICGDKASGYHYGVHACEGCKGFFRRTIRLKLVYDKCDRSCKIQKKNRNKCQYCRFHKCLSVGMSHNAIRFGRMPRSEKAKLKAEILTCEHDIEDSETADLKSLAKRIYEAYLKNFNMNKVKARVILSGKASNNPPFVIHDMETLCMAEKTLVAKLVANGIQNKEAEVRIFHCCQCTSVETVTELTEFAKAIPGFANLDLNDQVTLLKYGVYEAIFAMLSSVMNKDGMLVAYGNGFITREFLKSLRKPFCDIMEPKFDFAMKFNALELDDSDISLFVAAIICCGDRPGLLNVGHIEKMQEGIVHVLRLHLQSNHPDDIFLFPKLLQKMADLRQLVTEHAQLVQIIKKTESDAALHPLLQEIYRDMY
Sequence of Luciferin 4-monooxygenase (Photinus pyralis) (P08659 whole entry, looked up): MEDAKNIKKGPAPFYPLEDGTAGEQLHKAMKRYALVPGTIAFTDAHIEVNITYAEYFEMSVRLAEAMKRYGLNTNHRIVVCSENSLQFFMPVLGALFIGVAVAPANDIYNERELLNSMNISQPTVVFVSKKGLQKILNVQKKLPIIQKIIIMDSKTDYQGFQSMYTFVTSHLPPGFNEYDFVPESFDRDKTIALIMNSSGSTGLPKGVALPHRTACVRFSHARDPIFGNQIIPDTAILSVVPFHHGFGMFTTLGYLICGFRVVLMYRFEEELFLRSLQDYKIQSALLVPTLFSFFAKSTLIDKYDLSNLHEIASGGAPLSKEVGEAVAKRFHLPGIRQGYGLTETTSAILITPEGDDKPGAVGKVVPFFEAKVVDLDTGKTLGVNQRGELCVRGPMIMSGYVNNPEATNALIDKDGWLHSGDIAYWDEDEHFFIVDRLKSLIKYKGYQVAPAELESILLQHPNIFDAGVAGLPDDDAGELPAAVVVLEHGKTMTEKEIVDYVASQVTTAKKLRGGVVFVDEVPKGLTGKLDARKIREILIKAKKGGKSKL
Sequence of Nuclear receptor subfamily 1 group I member 2 (Rattus norvegicus) (Q9R1A7 whole entry, looked up): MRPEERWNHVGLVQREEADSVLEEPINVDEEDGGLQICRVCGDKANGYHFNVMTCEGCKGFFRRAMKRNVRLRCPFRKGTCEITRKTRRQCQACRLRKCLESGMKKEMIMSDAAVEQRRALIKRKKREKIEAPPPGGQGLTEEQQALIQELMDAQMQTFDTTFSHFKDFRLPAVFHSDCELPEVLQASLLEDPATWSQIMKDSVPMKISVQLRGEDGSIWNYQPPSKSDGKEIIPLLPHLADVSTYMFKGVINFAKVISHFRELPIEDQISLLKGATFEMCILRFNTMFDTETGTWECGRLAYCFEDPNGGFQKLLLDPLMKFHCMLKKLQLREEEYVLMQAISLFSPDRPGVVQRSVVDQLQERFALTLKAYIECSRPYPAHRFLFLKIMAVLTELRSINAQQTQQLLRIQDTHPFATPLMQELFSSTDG
Sequence of Phospholipid hydroperoxide glutathione peroxidase GPX4 (Homo sapiens) (P36969 whole entry, looked up): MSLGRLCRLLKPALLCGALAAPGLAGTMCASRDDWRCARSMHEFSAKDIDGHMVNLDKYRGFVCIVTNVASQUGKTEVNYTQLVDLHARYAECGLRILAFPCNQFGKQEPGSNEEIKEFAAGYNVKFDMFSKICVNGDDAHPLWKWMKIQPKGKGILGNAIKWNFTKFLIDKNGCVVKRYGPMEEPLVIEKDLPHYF

COc1cccc2c1C1COC3C4CC(C(=O)O)C(C(C2)N13)N4C (stereo not given)
inactive: Potency [1]

C[C@]12CC[C@H]3[C@@H](CCC4=CC(=O)CC[C@@]43C)[C@@H]1CC[C@H]2O
active: Potency [10] 2590 nM
inactive: activation [2] 0.0688% | activation [3] -2.33% | max response [4] -2.25% | Potency [5] | max response [6] 1.08% | max response [7] -4.18% | max response [8] -7.89% | outcome [9] | Potency [11] | max response [12] 3.9% | outcome [13]

COc1cc2c(cc1F)C(c1ccccc1Cl)=Nc1c(n[nH]c1C)N2
active: Potency [14] 2060 nM | Potency [10] 1300 nM | Potency [16] 1030 nM
inactive: Potency [15] | Potency [17] | Potency [18]

CC1=CC(C)CC(C)OC(=O)CC(c2ccc(O)cc2)NC(=O)C(Cc2c(Br)[nH]c3ccccc23)N(C)C(=O)C(C)NC(=O)C(C)C1 (stereo not given)
inactive: Potency [1]

CN(C)CCO
inactive: Potency [19] | max response [7] 29.8% | Potency [11] | Potency (astro)

COC[C@@H]1OC(=O)/C(=C\N(C)CCCN(C)C)C2=C(O)C(=O)C3=C([C@@H](OC(C)=O)C[C@@]4(C)[C@@H]3CC[C@@H]4O)[C@@]21C
inactive: Potency [17]
active: Potency [14] 13000 nM | Potency [20] 2590 nM | Potency [16] 2590 nM

Nc1ccn(CC(CO)OCP(=O)(O)O)c(=O)n1 (stereo not given)
inactive: Potency [14] | Potency [10] | Potency [16]

CC(C)(O)/C=C/C(=O)[C@](C)(O)[C@H]1[C@H](O)C[C@@]2(C)[C@@H]3CC=C4[C@@H](C=C(O)C(=O)C4(C)C)[C@]3(C)C(=O)C[C@]12C
active: Potency [14] 94.4 nM | Potency [10] 237 nM | Potency [20] 42.2 nM | Potency [16] 37.6 nM
